Source: PubChem BioAssay
Gli-Sufu antag – blocks Gli-Sufu signaling in a luciferase reporter; Sufu-KO-LIGHT fibroblasts, Gli luciferase reporter luminescence; inhibition, % at 5 µM; 340,000 compounds, 0.74% hits; AID 588413;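 active means inhibition above about 55%, limit read from the data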
Jurkat NFkB inh – inhibitors of the PMA/ionomycin-induced NF-kB reporter in Jurkat cells; PMA/ionomycin-induced NF-kB luciferase reporter, luminescence; 330,000 compounds, 0.53% hits; inhibition, % at 4 µM; in the data active means inhibition above about 50%
697 NFkB inh – inhibitors of the PMA/ionomycin-induced NF-kB reporter in 697 B cells. 697 B-cell NF-kB luciferase reporter, 16 h. inhibition, % at 4 µM. 330,000 compounds, 0.33% hits; in the data active means inhibition above about 35%
Mdm2 MdmX PPI – inhibitors of human Mdm2/MdmX interaction | inhibition, % at 8 µM | AID 485346 | SaOS-2 split-luciferase Mdm2/MdmX complementation, luminescence | 330,000 compounds, 3% hits;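 active means inhibition of at least 50% at 8 µM in the primary screen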
Target sequence (O15151 whole entry, looked up): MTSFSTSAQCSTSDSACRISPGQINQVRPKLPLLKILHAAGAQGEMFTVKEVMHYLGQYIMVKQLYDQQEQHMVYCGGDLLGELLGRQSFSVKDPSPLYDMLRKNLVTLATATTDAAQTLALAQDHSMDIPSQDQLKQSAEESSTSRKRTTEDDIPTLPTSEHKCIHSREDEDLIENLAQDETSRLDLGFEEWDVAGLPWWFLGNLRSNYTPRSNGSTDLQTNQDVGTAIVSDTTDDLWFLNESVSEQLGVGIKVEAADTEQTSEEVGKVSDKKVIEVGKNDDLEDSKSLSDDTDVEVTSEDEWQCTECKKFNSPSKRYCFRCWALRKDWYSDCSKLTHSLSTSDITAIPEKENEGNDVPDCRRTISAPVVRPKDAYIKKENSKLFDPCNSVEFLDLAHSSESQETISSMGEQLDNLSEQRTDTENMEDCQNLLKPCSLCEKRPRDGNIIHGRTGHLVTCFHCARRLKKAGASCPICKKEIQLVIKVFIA
Target sequence (Q00987 whole entry, looked up): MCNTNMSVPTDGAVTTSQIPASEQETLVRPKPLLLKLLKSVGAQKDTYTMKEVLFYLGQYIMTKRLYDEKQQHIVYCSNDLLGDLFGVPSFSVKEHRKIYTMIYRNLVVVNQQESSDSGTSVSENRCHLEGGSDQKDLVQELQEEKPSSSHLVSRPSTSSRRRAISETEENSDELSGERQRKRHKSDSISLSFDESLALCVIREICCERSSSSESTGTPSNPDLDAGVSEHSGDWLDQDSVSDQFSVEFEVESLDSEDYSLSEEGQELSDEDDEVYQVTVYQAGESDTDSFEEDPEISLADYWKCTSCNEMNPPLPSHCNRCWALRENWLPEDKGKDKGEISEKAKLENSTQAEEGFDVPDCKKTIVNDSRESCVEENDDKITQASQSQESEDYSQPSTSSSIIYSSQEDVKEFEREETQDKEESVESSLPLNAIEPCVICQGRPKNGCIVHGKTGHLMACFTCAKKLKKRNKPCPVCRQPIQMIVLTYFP
CSC inhib – blocks cancer stem cells. cancer stem cell-like cells viability, luminescence. inhibition, % at 7.5 µM. 300,000 compounds, 1.1% hits. AID 2717; in the data active means inhibition above about 75%; tested in HMLE shEcad cells
Beta apoptosis – blocks beta cell apoptosis | INS-1E cytokine-induced death, ATP luminescence, 48 h; percent of positive-control rescue, neutral wells zero | protection from apoptosis, % (test concentration not listed) | 300,000 compounds, 0.8% hits | AID 435005;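 active means Every replicate reaches about 75%, or at least half do and their mean reaches it too, limit read from the data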;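 further: higher means more ATP so stronger rescue from cytokine killing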
Each line names hits and unclear results; the compound was inactive in the other large screens. Most compounds without a hit are left out; they make up all but 4.5% or so of the library.

Nc1ccc(C(=O)OCC(=O)N2c3ccccc3Sc3ccccc32)cc1[N+](=O)[O-]	none (no result: Jurkat NFkB inh, 697 NFkB inh, Mdm2 MdmX PPI)
CCN(CC)CCCNC(=S)N1CCN(c2nc(-c3ccccc3)cs2)CC1	CSC inhib 78.5 (no result: Beta apoptosis)
Nc1cc2c3c(cccc3c1)C(=O)N(CCN1CCCC1)C2=O	Beta apoptosis 75 (no result: Jurkat NFkB inh, 697 NFkB inh, Mdm2 MdmX PPI)
Cc1cccc(-n2ncc3c(N4CCCc5ccccc54)ncnc32)c1	CSC inhib 76.3
O=C(Nc1ccc2oc(-c3ccccc3)nc2c1)C1CCCO1 (centres undefined)	none
O=C(/C=C/c1ccc2c(c1)OCO2)Nc1nc(-c2ccc(F)cc2F)cs1	CSC inhib 95 (no result: Gli-Sufu antag)
O=C(N/N=C\c1cn(-c2ccccc2)nc1-c1ccccc1)c1ccc(Br)o1	Beta apoptosis 110.0
O=C(Nc1ccccc1)/C(=C1\CCCN1)[N+](=O)[O-]	none
CCOc1ccccc1C(=O)Nc1cc2c(cc1N1CCCC1)n(CC)c(=O)n2CC	Gli-Sufu antag 58
Cc1[nH]n(-c2ccccc2)c(=O)c1/C=N/NC(=O)c1ccc(O)cc1O	none (no result: CSC inhib, Beta apoptosis)
Cc1ccc(S(=O)(=O)N2[C@@H](c3ccc(C(C)(C)C)cc3)C(C(=O)O)=CC[C@H]2c2cccc(Cl)c2)cc1	CSC inhib 138
Oc1ccc(C23CCCC2C2(CCCC2)c2ccc(O)cc2O3)c(O)c1 (centres undefined)	none (no result: CSC inhib)
O=C(/C=C/c1ccc(-c2ccccc2)cc1)NCc1cccnc1	Beta apoptosis 98
Cc1ccc(S(=O)(=O)N2CCC(C(=O)OCC(=O)N3CCC(C)CC3)CC2)cc1C	none
COc1ccc(NC(=O)CNC(=O)c2nn(-c3ccc(OC)c(OC)c3)c(=O)c3ccccc23)c(OC)c1	none
COc1ccc(S(=O)(=O)Nc2ccc(O)c3ccccc23)cc1	Beta apoptosis 124 (no result: CSC inhib)
NC(=O)C1CN(C(=O)c2nn(Cc3ccccc3)c(=O)c3ccccc23)c2ccccc2O1 (centres undefined)	none (no result: CSC inhib, Beta apoptosis)
COC(=O)c1c(NC(=O)c2ccco2)sc2c1CCC2	CSC inhib 76
CC(=O)Oc1ccc(N(C(C)=O)S(=O)(=O)c2cccs2)c2ccccc12	Beta apoptosis 93
CN1CCN(C(=O)c2ccc3c(c2)N(Cc2ccc(F)cc2)C(=O)c2ccccc2S3=O)CC1 (centres undefined)	none
CC(=O)Nc1ccccc1NC(=O)c1cc(C)ccc1C	none
Cc1ccc(S(=O)(=O)N2CCOCC2)cc1C(=O)OCC(=O)c1c(N)n(C)c(=O)n(C)c1=O	none (no result: Gli-Sufu antag)
CCOc1ccc(S(=O)(=O)Nc2cccc(C(=O)NCC3CCCO3)c2)cc1 (centres undefined)	none
OCCCCNCc1ccc(OCc2ccc(Cl)cc2Cl)cc1	CSC inhib 91
Cc1[nH]n(-c2ccccc2)c(=O)c1/C=N/NC(=O)c1cccc(F)c1	Beta apoptosis 92.1
CS(=O)(=O)N1CCN(c2nnc(-c3ccccc3)c3ccccc23)CC1	none (no result: Beta apoptosis)
Cc1ccc(NC(=O)/C=C/c2ccc3c(c2)OCO3)nc1	CSC inhib 110
O=C(CCCCCCCCCCC(=O)NCc1cccnc1)NCc1cccnc1	Beta apoptosis 112
CCOC(=O)N1CCN(c2ncnc3c2cnn3-c2ccc(OC)cc2)CC1	none (no result: Jurkat NFkB inh, 697 NFkB inh, Mdm2 MdmX PPI, CSC inhib, Beta apoptosis)
CC(C)C[C@H](N)c1nnc(SCC(=O)Nc2ccc(Br)cc2)o1	none
Cc1ccc(-n2nnnc2SCC(=O)c2cc(C)n(-c3cc(C)on3)c2C)c(C)c1	CSC inhib 140
O=C(CSc1nc2nc(-c3cccs3)cc(C(F)(F)F)c2c(=O)[nH]1)Nc1c(F)c(F)c(F)c(F)c1F	CSC inhib 88
CCn1cnc2c1c(=O)n(CC(=O)OC(C)C(N)=O)c(=O)n2Cc1ccccc1 (centres undefined)	none
C/C(=N\NC(N)=S)c1cc(-c2ccccc2)c(-c2ccccc2)s1	CSC inhib 99.4 (no result: Beta apoptosis)
Cc1ccc(C(=O)NC(=C(Cl)Cl)S(=O)(=O)c2ccc(C)cc2)cc1	CSC inhib 95.6
COc1cccc2c1C(=O)c1c(O)c3c(c(O)c1C2=O)CC(O)(C(=O)CO)CC3OC1CC(N(C)C)C(O)C(C)O1 (centres undefined)	Gli-Sufu antag 84.5 (no result: Jurkat NFkB inh, 697 NFkB inh, Mdm2 MdmX PPI, CSC inhib, Beta apoptosis)
COCCNC(=O)c1c(N)n(-c2ccccc2)c2nc3ccccc3nc12	none
CCCCOc1ccccc1/C=N/NC(=O)CC#N	none
OCCN1CCN(C2CCC(c3ccc(F)cc3)c3ccc(F)cc32)CC1 (centres undefined)	CSC inhib 83
Cc1ccc(OCCN2CCN(c3nc(NCc4ccco4)c4ccccc4n3)CC2)cc1	CSC inhib 112
Cc1ccc(CSc2ccc(-c3ccc4c(c3)OCO4)nn2)cc1	CSC inhib 79.0
Cc1ccc(OC(C)C(=O)N2CC(=O)Nc3ccccc32)c(C)c1 (centres undefined)	none (no result: CSC inhib)
